Bioassay records (PubChem BioAssay)
Hits are enriched below; roughly 0.9% of the tested compounds scored in any of these assays.
APEX1 inh: inhibitors of human APE1 endonuclease. P27695. recombinant APE1, TAMRA/BHQ-2 abasic DNA cleavage fluorescence. Potency, µM (series often up to 65.8 µM), without a hit: at the highest dose activity change, negative = inhibition, actives largely listed as inhibitors. hit rate 0.35% among 350,000. AID 2517;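 note: plate controls were vehicle for no effect and reference inhibitor for full effect; nearly all actives have a fitted effect of over 55% in size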
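Kinetic fluorescence read (525 ex/598 em nm, three reads 60 s apart) of AP-site incision; signal = third minus first read. Enzyme 0.75 nM, dual-labelled THF duplex 50 nM, compound preincubation 15 min RT.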
Lamin A splicing: modulators of lamin A splicing; HeLa LMNA splicing GFP/RFP minigene ratio, 48 h; hit rate 0.01% among 200,000; Potency, µM (top dose mostly 46.1 µM), for inactives: at the top dose ratio change, negative = inhibition, actives largely listed as inhibitors; active = well fitted inhibition curve with a large enough effect in the signal ratio, with a control signal flat, not every such curve was filed as active; inconclusive = small, poorly fitted or top-dose-only effect, or effect the other way, or a change in a side signal; the % refers to the signal ratio
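Read-out is the ratio of GFP to DsRed2 object intensity, acquired by 488 nm laser-scanning cytometry on HeLa lamin A-EGFP minigene reporter cells. Compound incubation 48 hrs at 37 °C in Opti-MEM with 2% FBS; DMSO 0.5% final.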
BLM helicase inh: inhibitors of human Bloom syndrome helicase BLM; Potency, µM (doses to about 56.1 µM), without a hit: at the highest dose activity change, negative = inhibition, most hits filed as inhibitors; AID 2528; hit rate 0.2% among 350,000; recombinant BLM DNA unwinding, fluorescence dequenching;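 note: plate controls were vehicle for no effect and no enzyme for full effect; nearly all actives have a fitted effect of over 35% in size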
TDP1 inh: blocks human tyrosyl-DNA phosphodiesterase 1. Q9NUW8. recombinant TDP1, AlphaScreen DNA substrate cleavage. Potency, µM (top dose mostly 130 µM), for inactives: top-dose activity change, negative = inhibition, hits mostly inhibitors. hit rate 0.28% among 350,000. AID 485290; note: nearly all actives have a fitted effect of over 40% in size
Target sequence (Q9NUW8 whole entry, looked up): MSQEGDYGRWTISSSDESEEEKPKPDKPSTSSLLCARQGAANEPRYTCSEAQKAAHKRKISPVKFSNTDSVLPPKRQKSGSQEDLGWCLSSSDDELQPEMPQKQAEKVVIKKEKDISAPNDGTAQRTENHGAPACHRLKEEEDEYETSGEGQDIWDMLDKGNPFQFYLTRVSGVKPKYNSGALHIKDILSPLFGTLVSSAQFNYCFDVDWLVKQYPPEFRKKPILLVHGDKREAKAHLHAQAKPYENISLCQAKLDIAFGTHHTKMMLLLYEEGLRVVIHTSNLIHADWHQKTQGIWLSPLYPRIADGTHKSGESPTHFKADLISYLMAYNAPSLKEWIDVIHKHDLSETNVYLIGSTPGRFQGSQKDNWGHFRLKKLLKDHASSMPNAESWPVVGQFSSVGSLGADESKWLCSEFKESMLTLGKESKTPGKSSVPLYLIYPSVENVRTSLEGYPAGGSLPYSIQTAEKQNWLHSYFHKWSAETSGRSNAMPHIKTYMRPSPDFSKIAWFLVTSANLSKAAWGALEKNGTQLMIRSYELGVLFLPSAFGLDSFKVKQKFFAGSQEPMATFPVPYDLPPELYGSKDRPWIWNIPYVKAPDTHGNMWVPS
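Recombinant E. coli-expressed Tdp1 (1 nM) preincubated with compound 15 min at RT, then 5'-biotin/3'-phosphotyrosine-FITC DNA substrate (15 nM) added for 5 min. AlphaScreen beads (10 ug/ml) added, 10 min RT; tyrosine-FITC cleavage read as signal loss.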
KAT2A inh: GCN5L2 (KAT2A) acetyltransferase inhibition. GCN5L2 HAT assay, ThioGlo1 CoA-SH fluorescence. Potency, µM (doses to about 58.9 µM), inactives show at the top dose activity change, negative = inhibition, usual class: inhibitors. hit rate 0.21% among 390,000. AID 504327
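Enzyme at 20nM final was mixed with library compounds for 15 min at room temperature. Peptide H3(1-25) at 75uM, acetyl-CoA at 70uM and ThioGlo1 at 50uM were then added. Plates were read immediately and after 20 min (Ex340nm/Em540nm).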
RECQ1 helicase: RECQ1 (human) helicase inhibition. P46063. RECQ1 DNA unwinding, red fluorescence kinetic read. Potency, µM (top dose mostly 57.3 µM), for inactives: top-dose activity, negative = inhibition, hits mostly inhibitors. hit rate 0.54% among 240,000. AID 2549;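 note: plate controls were vehicle for no effect and no enzyme for full effect; nearly all actives have a fitted effect of over 30% in size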
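50 nM RECQ1T1 preincubated 15 min with compound in Tris pH 8.0 buffer with MgCl2, DTT, Tween-20 and 2.5 ug/ml poly(dI-dC); started with 200 nM TAMRA/BHQ-2 forked duplex and 2 mM ATP. Unwinding read as fluorescence (525/598 nm), two reads 2 h apart.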
Numbers without * were called inactive; i = inactive; ? = inconclusive; . = no result given; [ ] = dose if it differs, or a comment. Unless noted, calls come from the whole dose curve; as a rule, active = well fitted curve in the direction sought with a large enough effect; inconclusive = small, poorly fitted or top-dose-only effect, or another doubt; inactive = no such curve, though single readings can be large; an effect the other way counts as inactive or inconclusive. Unless noted, % is set by controls: 0 for no effect and ±100 for the full control effect; potency is the fitted concentration of half-maximal effect.

SMILES	APEX1 inh	Lamin A splicing	BLM helicase inh	TDP1 inh	KAT2A inh	RECQ1 helicase
OCC(O)CS (stereo not drawn)	.	?	-13%	0%	-11%	.
CC(=O)[C@@H]1CC[C@H]2[C@@H]3CC[C@@H]4CC(=O)CC[C@]4(C)[C@H]3CC[C@]12C	1%	.	.	6%	-16%	14%
COc1cc2c3cc1Oc1c(OC)c(OC)cc4c1[C@@H](Cc1ccc(OC(=O)c5ccc([N+](=O)[O-])cc5)c(c1)Oc1ccc(cc1)C[C@@H]3N(C)CC2)N(C)CC4	-2%	.	52%	11%	0%	26%
CC[C@H](C)[C@H]1O[C@]2(C=C[C@@H]1C)C[C@@H]1C[C@@H](C/C=C(\C)[C@@H](O[C@H]3C[C@H](OC)[C@@H](O[C@H]4C[C@H](OC)[C@@H](O)[C@H](C)O4)[C@H](C)O3)[C@@H](C)/C=C/C=C3\CO[C@@H]4[C@H](O)C(C)=C[C@@H](C(=O)O1)[C@]34O)O2	4%	.	.	.	.	.
Cn1ncnc2c(=O)n(C)c(=O)nc1-2	?	?	1.1µM*	6%	-2%	?
Cc1ccc(OP(=O)(Oc2ccc(C)cc2)Oc2ccc(C)cc2)cc1	-7%	.	.	-10%	.	-1%
N/C(=N\N=C/c1ccc(-c2ccc(O)c(C(=O)O)c2)o1)N[N+](=O)[O-]	7.9µM*	11%	52%	2.8µM*	?	13µM*
C[C@@H]1CC[C@@]2(OC1)O[C@H]1[C@@H](O)[C@H]3[C@@H]4CC[C@H]5C[C@@H](O[C@@H]6O[C@H](CO)[C@H](O[C@@H]7O[C@H](CO)[C@@H](O)[C@H](O[C@@H]8OC[C@@H](O)[C@H](O)[C@H]8O)[C@H]7O[C@@H]7O[C@H](CO)[C@@H](O)[C@H](O[C@@H]8O[C@H](CO)[C@@H](O)[C@H](O)[C@H]8O)[C@H]7O)[C@H](O)[C@H]6O)[C@H](O)C[C@]5(C)[C@H]4CC[C@]3(C)[C@H]1[C@@H]2C	14%	.	.	14%	.	-9%
COC[C@H]1OC(=O)c2coc3c2[C@@]1(C)C1=C(C3=O)[C@H]2CCC(=O)[C@@]2(C)C[C@H]1OC(C)=O	-9%	.	1%	13%[56.1 µM]	-26%	13µM*
CN[C@H]1C[C@@H](N)[C@H](O)[C@@H](O[C@@H]2O[C@H](CO)[C@H](O)[C@@H]3OC4(O[C@H]23)O[C@H](C(N)CO)[C@H](O)[C@H](O)[C@H]4O)[C@@H]1O (stereo partly drawn)	1%	.	.	.	.	.
N#CC1=C(N)Oc2c(c(=O)oc3ccccc23)C1c1ccc([N+](=O)[O-])o1 (stereo not drawn)	35µM*	.	-3%	?	-11%	i
COC[C@H]1OC(=O)c2coc3c2[C@@]1(C)C1=C(C3=O)C2CCC(=O)[C@@]2(C)C[C@H]1OC(C)=O (stereo partly drawn)	?	?	3%	12%[56.1 µM]	-7%	35µM*
ClC1=C(Cl)[C@]2(Cl)[C@@H]3[C@H]4C[C@H]([C@@H]5O[C@H]45)[C@@H]3[C@@]1(Cl)C2(Cl)Cl	4%	.	.	.	.	.
CC[C@@]1(O)C(=O)OCc2c1cc1n(c2=O)-c2cc3ccccc3nc2C1	?	.	3%	4%	28µM*	-3%
CCCC1C(C#N)=C(N)Oc2c1c(=O)oc1ccccc21 (stereo not drawn)	?	-12%	-5%	0%	2%	-4%
CC(C)Nc1ccc(Nc2ccccc2)cc1	0%	1.4µM*	-13%	4%	-16%	?
CC1CC2CCC(O2)C(C)C(=O)OC(C)CC2CCC(O2)C(C)C(=O)OC(C)CC2CCC(O2)C(C)C(=O)OC(C)CC2CCC(O2)C(C)C(=O)O1 (stereo not drawn)	2%	.	-5%	4%	-14%	-6%
CC1=CC(=O)NP(=O)(Oc2ccc3ccccc3c2)N1 (stereo not drawn)	-3%	14%	-5%	6%	32µM*	i
O=c1c2ccccc2nc(/C=C/c2cccc3ccccc23)n1-c1ccc(Cl)cc1	.	-17%[46 µM]	-1%	5%	-5%	.
CN[C@H]1C[C@H]2O[C@@](C)([C@H]1OC)n1c3ccccc3c3c4c(c5c6ccccc6n2c5c31)C(=O)NC4	?	?	-8%	9%	-19%	28µM*
OCC[n+]1c2ccccc2nc2ccc(N3CCOCC3)cc21	-9%	.	?	6%	-1%	13µM*
O=[N+]([O-])c1cc(-c2ccc([As](=O)(O)O)cc2)ccc1[As](=O)(O)O	?	.	-4%	35µM*	-1%	-4%
c1ccc(Nc2ccc3ccccc3c2)cc1	?	.	.	10%	.	-10%
C/C=C1/C[C@@H](C)[C@](O)(CO)C(=O)OCC2=CCN3CC[C@@H](OC1=O)C23 (stereo partly drawn)	?	.	-1%	0%	-5%	22µM*
CC(=O)[C@H]1CC[C@H]2C3CC[C@H]4C[C@](C)(O)CC[C@]4(C)C3CC[C@]12C (stereo partly drawn)	12%	.	-3%	4%	47%	-1%
SMILES	APEX1 inh	Lamin A splicing	BLM helicase inh	TDP1 inh	KAT2A inh	RECQ1 helicase
N.N.N.N.N.N.N.N.N.N.N.N.N.N.O.O.[Cl-].[Cl-].[Cl-].[Cl-].[Cl-].[Cl-].[Ru].[Ru].[Ru]	9%	?	.	15%[56.1 µM]	.	14µM*
Oc1cccc(Cl)c1	1%	.	.	4%	.	-10%
O=C(COc1ccc2ccc(=O)oc2c1)N1CCC(C(=O)O)(c2ccccc2)CC1	-4%	.	-1%	.	25µM*	.
O=[N+]([O-])c1ccc([As](=O)(O)O)cc1	.	.	3%	.	-1%	.
CCCC[N+](=O)[O-]	-3%	.	.	12%	.	-16%
CCC12CCN(CC3CC3)CC1Oc1c(C)cccc12 (stereo not drawn)	8%	.	.	.	.	.
CCNc1nc(Cl)nc(NCC)n1	-1%	?	8%	7%[56.1 µM]	28µM*	i
CO/C1=C\C(C)=C\[C@@H](C)[C@@H](O)[C@@H](C)C/C(C)=C/C=C/[C@H](OC)[C@@H]([C@@H](C)[C@@H](O)[C@H](C)[C@@]2(O)C[C@@H](O)[C@H](C)C(C(C)C)O2)OC1=O (stereo partly drawn)	?	.	-13%	16%	-18%	i
CCOC(=O)CC(SP(=O)(OC)OC)C(=O)OCC (stereo not drawn)	1%	.	.	.	.	0%
COc1ccc(/C=N/N=C(/N)N[N+](=O)[O-])c(OC)c1	3%	?	1%	5%	-10%	i
